DT40 TDP1 CPT = DT40-hTDP1 cell growth loss with CPT | chicken DT40 Tdp1-/-;hTDP1 cells + 20 nM CPT, ATP luminescence, 48 h | Potency, µM (doses to about 46.2 µM), for inactives: at the highest dose activity change, negative = growth inhibition, actives largely listed as inhibitors | 12% of 420,000 active | AID 686979; further: on the % scale 0 is the no-effect control and ±100 the full control effect; nearly all actives have a fitted effect of over 55% in size
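Chicken DT40 Tdp1-/- cells stably complemented with human TDP1 were seeded at 400 cells/well in medium containing 20 nM camptothecin, exposed to pin-transferred compounds, and grown at 37 °C for at least 48 hr. Viability was read as ATP luminescence.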
ATXN viability = reduces viability in counter-screen for ATXN expression inhibitors; Potency, µM (titrated, usually from 56.7 µM), most hits filed as cytotoxic; 0.49% of 400,000 active; S2 cells (HEK-293 line with an ATXN2-luciferase reporter) viability, CellTiter-Fluor protease fluorescence, 24 h; further: nearly all actives have a fitted effect of over 40% in size
HepG2 viability = counter-screen for TGF-b inhibitors: cytotoxicity in HepG2 cells; 0.76% of 410,000 active; AID 588856; HepG2 CAGA-GFP viability, ATP luminescence, 18 h; Potency, µM (series often up to 46.1 µM), without a hit: at the highest dose activity change, negative = cytotoxicity, actives largely listed as cytotoxic
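HepG2 CAGA-GFP cells (1000/well, DMEM with 1% FBS) received compound, then TGF-beta at 500 pg/mL final, and were incubated 18 hours at 37 degrees C. Viability was read by CellTiter-Glo luminescence. Media-only wells were set as complete cell-killing and DMSO as no toxicity.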
ATXN2 expr inh = ATXN2 expression inhibition | Potency, µM (highest dose often 57 µM), for the others: top-dose activity change, negative = inhibition, most hits filed as inhibitors | 0.72% of 360,000 active | HEK-293 ATXN2-luciferase reporter, luminescence, 24 h | AID 1745845; further: on the % scale 0 is the no-effect control and ±100 the full control effect; nearly all actives have a fitted effect of over 55% in size
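ATXN2-luciferase reporter cells (luciferase flanked by upstream and downstream ATXN2 gene portions) were treated 24 h at 37 °C with compounds at up to 57 uM. SteadyGlo luminescence gave expression; GF-AFC fluorescence gave viability.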
TGFb inhibitor = TGF-b pathway inhibition | HepG2 CAGA-GFP TGF-b/SMAD3 reporter, GFP fluorescence, 18 h; TGF-beta stimulated, 500 pg/mL final | Potency, µM (top dose mostly 46.1 µM), for inactives: at the highest dose activity, negative = inhibition, usual class: inhibitors | 1.2% of 410,000 active; further: on the % scale 0 is the no-effect control and ±100 the full control effect; nearly all actives have a fitted effect of over 65% in size
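TGF-beta reporter screen: HEPG2 CAGA-GFP, 1% FBS, 500 pg/mL TGF-beta final, 18 h; per-cell GFP summed per well; curves fitted and categorized by class.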
DT40 TDP1 no CPT = qHTS for Inhibitors of human tyrosyl-DNA phosphodiesterase 1 (TDP1): qHTS in cells in absence of CPT | DT40 Tdp1-/- hTDP1 cells, no CPT, ATP luminescence, 48 h | Potency, µM (titrated, usually from 46.2 µM), for inactives: at the highest dose activity change, negative = growth inhibition, actives largely listed as inhibitors | 15% of 420,000 active; further: on the % scale 0 is the no-effect control and ±100 the full control effect; nearly all actives have a fitted effect of over 55% in size
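A cellular qHTS used chicken DT40 cells lacking endogenous Tdp1 but carrying stably transfected human TDP1. Compounds were applied without camptothecin, and cell growth kinetics were judged by ATP-dependent luminescence after ≥48 hr.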
Numbers without * were called inactive; i = inactive; ? = inconclusive; / = no result given; [ ] = dose if it differs, or a comment. Sampled rows, rich in hits. Any-hit rate of the full collection: about 17%. The call rests on the fitted dose curve; in most records, active means well fitted curve in the direction sought with a large enough effect; inconclusive means small, poorly fitted or top-dose-only effect, or another doubt; inactive means no such curve, though single readings can be large; an effect the other way counts as inactive or inconclusive. Potency means the concentration at half of the fitted maximal effect.

SMILES	DT40 TDP1 CPT	ATXN viability	HepG2 viability	ATXN2 expr inh	TGFb inhibitor	DT40 TDP1 no CPT
Cc1ccc(CN2CC(C(=O)Nc3cccc(C)n3)CC2=O)cc1 (stereo not given)	8.5%	i	5.4%	4.5%	-14.4%	-8.8%
COc1ccc(CNC(=O)c2cnc3sc(N4CCCC4)nn3c2=O)cc1OC	9.2µM*	/	-23.3%	/	-3.4%	?
COc1cc(OC)c2ccc(=O)oc2c1C(CCN1CCCC(C)C1)c1ccc(N(C)C)cc1 (stereo not given)	20.6µM*	?	-21.4%	-0.1%	3.5%	?
Cc1cccc(C)c1Nc1nc2ccccc2o1	?	?	-6.8%	-24.0%	-10.9%	?
CCN(CC)C(=O)C1=C(C)N(Cc2ccc(F)cc2)C(=O)C(CC(=O)NCCCCc2ccccc2)C1 (stereo not given)	?	?	-35.8%	-23.1%	-6.8%	20.6µM*
CN(C)CC(C)(O)c1ccc2c(c1)CN(Cc1cn(C)c3ccccc13)CCO2 (stereo not given)	-7.2%[9.04 µM]	?	/	/	/	20.6µM*
O=S(=O)(c1ccc(Br)cc1)c1nc(-c2cccs2)oc1SCc1ccc(F)cc1	?	i	-1.1%	5.1%	-14.6%	?
CCCOc1ccc(C(=O)Nc2cccc(NC(=O)c3cccc(Cl)c3)c2)cc1	-23.6%	?	1.6%	10.0%	-2.7%	-27.3%
O=C(NCc1ccco1)C1CC(c2ccc(Cl)c(Cl)c2)=NO1 (stereo not given)	13µM*	i	0.8%	-0.3%	-20.9%	8.2µM*
OCCCNCc1ccc(N(c2ccccc2)c2ccccc2)cc1	16.4µM*	?	-98.0%	?	?	20.6µM*
COc1ccccc1NC(=O)c1cc(-c2ccc(OC)c(OC)c2)nc2ccccc12	16.4µM*	i	-12.5%	-1.9%	0.0%	9.2µM*
CCOC(=O)c1c(C)[nH]c(C)c1C(=O)COC(=O)/C=C/c1cccc(F)c1	-20.0%	i	-18.0%	3.4%	-2.5%	-23.0%
O=S(=O)(c1ccc2ccccc2c1)n1cccn1	26.2%	i	-0.6%	1.7%	-12.3%	14.8%
CNS(=O)(=O)c1ccc(NC(=O)C2c3ccccc3Oc3ccccc32)cc1	-15.3%	?	-5.1%	?	0.0%	-14.1%
COc1ccc(C(=O)N2CCC(CCC(=O)Nc3cccc(C)c3)CC2)cc1	-4.3%	i	-28.6%	3.1%	0.0%	-23.1%
CC/C(C)=N\N=C\c1c(O)n(CC)c2cc(C3=NNC(=O)CC3)ccc12	10.3µM*	i	6.2%	-18.1%	32.9%	6.51µM*
CCCCOc1ccccc1NC(=O)CC1Sc2ccccc2NC1=O (stereo not given)	20.6µM*	i	-16.7%	-3.2%	-4.3%	?
Cc1cccc(N(C)C(=O)C2CCC(CNS(=O)(=O)c3cccc4nsnc34)CC2)c1 (stereo not given)	?	?	-8.6%	-12.6%	?	-29.0%
Cc1c(Br)ccc(NC(=O)Cn2nc(-c3cccs3)ccc2=O)c1C	-8.8%	i	-11.2%	-3.6%	-3.3%	-19.0%
Cc1cc(C)c2cc(CN(Cc3nnnn3C3CCCCC3)CC3CCCO3)c(=O)[nH]c2c1 (stereo not given)	?	/	-44.1%	?	?	13µM*
COC(=O)C1=C(N)N(c2ccccc2C(F)(F)F)C2=C(C(=O)CCC2)C1c1ccc2c(c1)OCO2 (stereo not given)	23.1µM*	i	6.4%	9.5%	0.0%	?
COc1ccc(CCNC(=O)c2cc(Nc3ccccc3)nc3ccccc23)cc1OC	9.2µM*	/	-5.3%	/	0.0%	8.2µM*
CCOc1ccc(NS(=O)(=O)c2ccc3[nH]c4c(c3c2)CCCCC4)cc1	23.1µM*	?	-100.2%	?	?	18.4µM*
O=C(CCc1c[nH]c2ccccc12)N[C@@H](Cc1c[nH]c2ccc(O)cc12)C(=O)O	-5.4%	i	2.7%	8.2%	0.0%	0.9%
CCOC(=O)C1CCN(c2nc(-c3ccccc3)nc3c2oc2ccccc23)CC1	-18.5%	i	-14.1%	-20.6%	-28.0%	?
SMILES	DT40 TDP1 CPT	ATXN viability	HepG2 viability	ATXN2 expr inh	TGFb inhibitor	DT40 TDP1 no CPT
Cc1ccccc1CN1C(=O)C(O)(CC(=O)c2ccncc2)c2ccccc21 (stereo not given)	4.61µM*	i	3.2%	-6.1%	?	3.26µM*
Cc1cccc(C)c1N=C1NN=C(c2ccccc2F)CS1	20.6µM*	i	-56.0%	0.8%	?	20.6µM*
O=C(CN1C(=O)c2cccnc2Oc2ccc(Cl)cc21)NCCCc1ccccc1	23.1µM*	i	3.5%	-28.4%	0.5%	?
Cn1ccc(-c2ccccc2)n1	1.4%	i	-1.7%	-11.8%	0.8%	14.2%
CC(C)(C)NC(=O)C(c1ccc(C(F)(F)F)cc1)n1c(=O)c(-c2ccccc2)nc2ccccc21 (stereo not given)	18.4µM*	/	/	/	/	?
Cc1cc(=O)c2ccccc2[nH]1	-21.2%	i	-21.8%	-11.2%	3.7%	-13.2%
O=C(CC1(O)C(=O)N(Cc2ccc3c(c2)OCO3)c2ccccc21)c1ccccc1 (stereo not given)	3.66µM*	i	-34.6%	-3.8%	-13.6%	5.8µM*
Clc1ccc2nc(-c3ccco3)c(Cc3ccsc3)n2c1	?	i	-34.1%	-1.5%	?	?
CCOC(=O)N1CCN(C(=O)CSC2=NS(=O)(=O)c3cc(F)ccc3N2)CC1	14.2%	i	2.8%	2.2%	-24.9%	5.0%
Cc1ccc(CNC(=O)C(=O)NCC(c2cccs2)S(=O)(=O)c2ccccc2)cc1 (stereo not given)	-1.9%	/	-20.3%	/	-20.7%	4.0%
COc1cc(NC(=O)COc2ccccc2Cl)ccc1NC(=O)c1cccs1	-2.8%	i	-41.7%	6.2%	-9.2%	-8.7%
O=C(NC1CCCCC1)N1CCN(C(=O)c2ccco2)CC1	-8.8%	i	-2.0%	2.1%	23.2%	4.1%
CCn1c2ccc(C)cc2c2nnc(NN)nc21	18.4µM*	i	-29.6%	-18.9%	14.1µM*	9.2µM*
Cc1ccc2nc(-c3ccccc3C)c(CN(CC3CCCO3)C(=O)c3cccs3)cc2c1 (stereo not given)	-5.6%	i	/	/	/	-9.0%
Cc1ccc(S(=O)(=O)Nc2ccc3cc([N+](=O)[O-])ccc3c2[N+](=O)[O-])cc1	?	?	-15.6%	?	?	23.1µM*
